Screening data from PubChem BioAssay.
RPL19A-GFP yeast: yeast TOR pathway RPL19A-GFP modulation; S. cerevisiae RPL19A-GFP strain, flow cytometry, 3 h; active compounds read low; percent response vs DMSO, % at 10 µM; 0.3% of 330,000 active; AID 2025;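 active = percent response vs DMSO below 50%; inconclusive = fewer than 70 events counted for the yeast strain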;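 note: median channel GFP fluorescence of the barcoded RPL19A-GFP strain; ratio of sample median GFP to plate DMSO average so 100% = DMSO; lower means less RPL19A-GFP as with rapamycin TOR inhibition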
GASC-1 inh: blocks human GASC-1 demethylase activity; GST-JMJD2C(1-420) H3K9me3 demethylation, DELFIA europium; 0.069% of 330,000 active; inhibition, % at 2.35 µM;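 active = more than half of a compound's replicate wells show inhibition beyond 50%, single wells judged on their own value; inconclusive = some, but no more than half, of replicates pass 50% inhibition; inactive = no replicate passes 50% inhibition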;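 note: signal counts dimethyl H3K9 product captured on neutravidin plate; 0% = median of DMSO wells and 100% = 0.3 times that DMSO median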
Target sequence (Q9H3R0 1-420 limits assumed): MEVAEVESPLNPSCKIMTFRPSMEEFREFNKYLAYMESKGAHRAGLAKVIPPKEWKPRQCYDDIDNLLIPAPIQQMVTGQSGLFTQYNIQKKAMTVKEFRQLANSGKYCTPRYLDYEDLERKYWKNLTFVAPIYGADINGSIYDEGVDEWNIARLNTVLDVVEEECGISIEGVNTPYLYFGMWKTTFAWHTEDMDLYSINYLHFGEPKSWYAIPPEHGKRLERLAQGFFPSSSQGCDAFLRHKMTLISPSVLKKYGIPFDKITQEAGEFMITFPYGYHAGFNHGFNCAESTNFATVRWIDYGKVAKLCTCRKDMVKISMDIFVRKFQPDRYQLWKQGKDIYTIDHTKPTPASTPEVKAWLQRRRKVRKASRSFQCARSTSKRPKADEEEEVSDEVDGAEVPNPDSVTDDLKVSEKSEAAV
AGP1 TOR yeast: alters AGP1-GFP fluorescence in TOR pathway yeast screen | S. cerevisiae AGP1-GFP multiplex flow cytometry, 3 h; GFP as percent of DMSO wells | GFP response vs DMSO, % at 10 µM | 0.02% of 320,000 active | AID 2066;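 active = GFP response relative to DMSO above a set limit, near screen average plus 3 SD, cut at about 150% in these data; inconclusive = fewer than 70 cells counted for the yeast strain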;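 note: median GFP channel fluorescence of the gated AGP1 strain per well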
CIT2-GFP yeast: alters CIT2-GFP fluorescence in TOR pathway yeast screen; S. cerevisiae CIT2-GFP strain, flow cytometry, 3 h; 100 means same as DMSO wells; 0.065% of 320,000 active; GFP response vs DMSO, % at 10 µM;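 active = GFP response relative to DMSO above a set limit, near the screen mean plus 3 SD, cut at about 150% in these data; inconclusive = Fewer than 70 cells measured for a yeast strain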;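 note: ratio of well median GFP fluorescence to mean of DMSO wells on the plate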
MEP2 TOR yeast: yeast TOR pathway MEP2-GFP modulation; AID 2016; GFP response vs DMSO, % at 10 µM; 0.51% of 330,000 active; S. cerevisiae MEP2-GFP strain, flow cytometry GFP, 3 h; 100% = DMSO control level;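 active = GFP response versus DMSO above a set limit, roughly screen mean plus 3 SD, cut at about 180% in these data; inconclusive = fewer than 70 cells counted for a yeast strain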;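 note: median GFP fluorescence of the barcode-gated MEP2-GFP cells per well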
LAP4-GFP MLPCN: alters LAP4-GFP fluorescence in TOR pathway yeast screen; S. cerevisiae LAP4-GFP multiplex, flow cytometry GFP, 3 h; median GFP as percent of DMSO wells; GFP response vs DMSO, % at 10 µM; 0.34% of 320,000 active;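 active = GFP response vs DMSO above a set limit, about the screen mean plus 3 SD, cut at about 150% in these data; inconclusive = under 70 cell events counted for the yeast strain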
Numbers without * were called inactive; [ ] = dose if it differs, or a comment. This is a sample that favours compounds with a hit; in the whole collection about 0.97% have one here.

What do the screens show for `NC(=O)C1CCN(c2cc(N3CCOCC3)ccc2[N+](=O)[O-])CC1`?
RPL19A-GFP yeast: 97; GASC-1 inh: 15; AGP1 TOR yeast: 104; CIT2-GFP yeast: 96; MEP2 TOR yeast: 101; LAP4-GFP MLPCN: 111

Results for NC(=O)N/N=C/c1c(Sc2nnnn2-c2ccccc2)nc2ccccn2c1=O ?
RPL19A-GFP yeast: 94; GASC-1 inh: 7; AGP1 TOR yeast: 105; CIT2-GFP yeast: 92; MEP2 TOR yeast: 96; LAP4-GFP MLPCN: 93

What do the screens show for `Cc1ccc(/C=[N+](/C)[O-])cc1`?
RPL19A-GFP yeast: 95; GASC-1 inh: -44; AGP1 TOR yeast: 104; CIT2-GFP yeast: 92; MEP2 TOR yeast: 96; LAP4-GFP MLPCN: 100

What do the screens show for `C1CCN(c2nc(N3CCCCC3)nc(N3CCNCC3)n2)CC1`?
RPL19A-GFP yeast: 92; GASC-1 inh: -9; AGP1 TOR yeast: 82; CIT2-GFP yeast: inconclusive; MEP2 TOR yeast: 218*[may fluoresce violet]; LAP4-GFP MLPCN: 99

Results for Cc1ccc(/C=N/Nc2nncc(-c3ccccc3)n2)o1 ?
RPL19A-GFP yeast: 97; GASC-1 inh: -7; AGP1 TOR yeast: 100; CIT2-GFP yeast: 105; MEP2 TOR yeast: 99; LAP4-GFP MLPCN: 98

Results for CS(=O)(=O)c1ccc(NCCc2ccccn2)c([N+](=O)[O-])c1 ?
RPL19A-GFP yeast: 96; GASC-1 inh: -10; AGP1 TOR yeast: 97; CIT2-GFP yeast: 93; MEP2 TOR yeast: 96; LAP4-GFP MLPCN: 113

How did COc1ccc(/C(C)=N/NC(=O)c2ccc(N(C)C)cc2)cc1 do in these assays?
RPL19A-GFP yeast: 105; GASC-1 inh: 1; AGP1 TOR yeast: 110; CIT2-GFP yeast: 112; MEP2 TOR yeast: 109; LAP4-GFP MLPCN: 102

What do the screens show for `Cc1ccc(N2C3=C(C(=O)CC(C)(C)C3)C(c3cn(C)nc3C)C3=C2CC(C)(C)CC3=O)cc1`?
RPL19A-GFP yeast: 104; GASC-1 inh: 5; AGP1 TOR yeast: 113; CIT2-GFP yeast: 153*; MEP2 TOR yeast: 180*; LAP4-GFP MLPCN: 149

How did O=C(O)CCC(=O)Nc1ccc(S(=O)(=O)c2ccc(NC(=O)CCC(=O)O)cc2)cc1 do in these assays?
RPL19A-GFP yeast: 103; GASC-1 inh: -2; AGP1 TOR yeast: 151*; CIT2-GFP yeast: 105; MEP2 TOR yeast: 97; LAP4-GFP MLPCN: 102

How did Cc1nc(C(=O)NNC(=O)c2c(-c3c(Cl)cccc3Cl)noc2C)cs1 do in these assays?
RPL19A-GFP yeast: 98; GASC-1 inh: -3; AGP1 TOR yeast: 99; CIT2-GFP yeast: 93; MEP2 TOR yeast: 100; LAP4-GFP MLPCN: 98

Results for Cc1ccnc2nc(C(=O)Nc3nnc(CC(C)C)s3)nn12 ?
RPL19A-GFP yeast: 107; GASC-1 inh: -8; AGP1 TOR yeast: 102; CIT2-GFP yeast: 118; MEP2 TOR yeast: 114; LAP4-GFP MLPCN: 110

Results for COCCNC(=O)c1c(N)n(CCCn2ccnc2)c2nc3ccccc3nc12 ?
RPL19A-GFP yeast: 44*[may fluoresce violet]; GASC-1 inh: -2; AGP1 TOR yeast: inconclusive; CIT2-GFP yeast: inconclusive; MEP2 TOR yeast: 224*[may fluoresce violet]; LAP4-GFP MLPCN: 79

How did Cc1ccc(OCC(=O)Nc2ccc3c(c2)nc2n3CCOC2)cc1 do in these assays?
RPL19A-GFP yeast: 94; GASC-1 inh: 22; AGP1 TOR yeast: 96; CIT2-GFP yeast: 95; MEP2 TOR yeast: 95; LAP4-GFP MLPCN: 87

Results for CCCCOc1ccc(C2OC34CCCCC3C(C#N)(C#N)C2(C#N)C(=N)O4)cc1 (centres undefined) ?
RPL19A-GFP yeast: 102; GASC-1 inh: -1; AGP1 TOR yeast: 104; CIT2-GFP yeast: 99; MEP2 TOR yeast: 104; LAP4-GFP MLPCN: 92

Results for CCCCn1c(=O)[nH]c(=O)c2c1nc(-c1ccc(OC(F)F)c(OC)c1)n2C ?
RPL19A-GFP yeast: 102; GASC-1 inh: 7; AGP1 TOR yeast: 105; CIT2-GFP yeast: 107; MEP2 TOR yeast: 101; LAP4-GFP MLPCN: 99

Results for Cc1cccc(CN2CCC(Oc3ccc(C(=O)N4CCCC4)cc3)CC2)n1 ?
RPL19A-GFP yeast: 100; GASC-1 inh: 66*; AGP1 TOR yeast: 100; CIT2-GFP yeast: 98; MEP2 TOR yeast: 105; LAP4-GFP MLPCN: 95
